Assay results reported in PubChem BioAssay (EPA / NIEHS).
Records with an inconclusive call do not appear. Calls of active or inactive are those of the source. Rule for the calls: active = hit-call score of the fitted dose curve at least 0.9, where 1 is the maximum; inconclusive = response in the unintended direction; inactive = score below 0.9.

Read-out: alkyl and aryl transferase (GSTA2), GSTA2 (gene 2939)
Assay: CLD_GSTA2_6hr: CellzDirect (CLD) Gene Expression Assay for alkyl and aryl transferase (GSTA2) at 6 hours (AID 2283666)
Protocol: CLD_6hr is a cell-based, multiplexed-readout assay that uses hepatocyte, a human liver primary cell, with measurements taken at 6 hours after chemical dosing in a 96-well plate.CLD_GSTA2_6hr is one of 16 assay component(s) measured or calculated from the CLD_6hr assay. It is designed to make measurements of mRNA induction, a form of inducible reporter, as detected with chemiluminescence signals by Quantitative Nuclease Protection Assay (qNPA) technology.Data from the assay component CLD_GSTA2_6hr was analyzed at the endpoint, CLD_GSTA2_6hr, in the positive analysis fitting direction relative to DMSO as the negative control and baseline of activity. Using a type of inducible reporter, gain-of-signal activity can be used to understand changes in the reporter gene as they relate to the gene GSTA2. Furthermore, this assay endpoint can be referred to as a primary readout. To generalize the intended target to other relatable targets, this assay endpoint is annotated to the transferase intended target family, where subfamily is alkyl and aryl transferase.
Human hepatocyte cultures were treated daily for two consecutive days with fresh dosing solutions containing appropriate concentrations of the 320 ToxCast chemicals (chemical identities were blinded to CellzDirect and other ToxCast collaborators), vehicle control (0.2% DMSO), and positive control inducers as summarized in Table 1. Due to the large number of treatment groups and chemicals examined, the ToxCast chemicals were divided into two groups (spanning two independent cultures of hepatocytes from separate donor preparations (Hu778: ToxCast plates 1 and 2; Hu776: ToxCast plates 3 and 4). Each preparation of human hepatocyte cultures was treated with respective vehicle control, medium only control, set of six positive controls/reference chemicals for the five hepatic receptor pathways, and a subset of eight of the ToxCast chemicals (indoxacarb, pyrithiobac-sodium, norflurazon, cyhalofop-butyl, methomyl, thiram, acetochlor, and propiconazole). These replicate data, coupled with internal replicates designed within the blinded ToxCast chemical library, provided additional data to evaluate interindividual differences between hepatocyte preparations and their potential impact on chemical profiles.Cell morphology and integrity were evaluated using phase-contrast microscopy as an indicator of hepatocyte cell health (Tyson & Green, 1987). Cultures for each treatment group (i.e., media, vehicle [0.2% DMSO], positive control inducers [multiple concentrations], and the ToxCast chemicals [multiple concentrations]) were observed and cell morphology was assessed relative to vehicle control cultures at each harvest time point (0, 6, 24, or 48 h). […] Images were evaluated at the conclusion of the study to assess changes in cell integrity and account for the effects of chemical exposure on uncharacteristic changes in concentration-dependent gene expression profiles. The results from these determinations of apparent cytotoxicity were annotated (yes/no) alongside the corresponding qNPA data for reference.At the conclusion of each treatment period, hepatocyte cultures (96-well) were washed with 1 volume of HBSS, lysed by addition of 25 ul ArrayPlate lysis buffer (HTG, Tucson, AZ), and 70 ul/well of Denaturation Oil, denatured by incubation at 95C for 10 min, and frozen at approximately -70C until analysis by nuclease protection assay (qNPA) (Roberts et al., 2007). For qNPA analysis, cell lysates were thawed at 50C for approximately 30 min, qNPA probes were added, and samples were incubated at 95C for 10 min to begin the detection process by denaturing the target RNA, dissociating the duplexes and secondary structure hybridization. At the conclusion of the hybridization period, S1 nuclease reagent was added to each sample to digest all nonprotected nucleotides at 50C for 60-90 min. […]

Row | SMILES | outcome
1 | COC(=O)c1c(Cl)nn(C)c1S(=O)(=O)NC(=O)Nc1nc(OC)cc(OC)n1 | inactive
2 | CCCOC(=O)NCCCN(C)C | inactive
3 | O=C(Nc1ccc([N+](=O)[O-])cc1Cl)c1cc(Cl)ccc1O | inactive
4 | N#CSCSc1nc2ccccc2s1 | inactive
5 | CC(C)(C)[C@@H](O)[C@@H](Cc1ccc(Cl)cc1)n1cncn1 | inactive
6 | Oc1ccc(C(c2ccc(O)cc2)C(Cl)(Cl)Cl)cc1 | inactive
7 | COc1nc(C)nc(NC(=O)NS(=O)(=O)c2ccccc2OCCCl)n1 | inactive
8 | S=C([S-])NCCNC(=S)[S-].[Mn+2] | inactive
9 | CC1(C)C(C=C(Cl)Cl)C1C(=O)OCc1cccc(Oc2ccccc2)c1 (stereo not drawn) | inactive
10 | Cc1nn(C)c(Oc2ccccc2)c1C=NOCc1ccc(C(=O)OC(C)(C)C)cc1 | inactive
11 | O=C(O)C1(C(=O)Nc2ccc(Cl)cc2Cl)CC1 | inactive
12 | CCSC(=O)N(CC(C)C)CC(C)C | inactive
13 | CCCCCOC(=O)COc1cc(N2C(=O)C3=C(CCCC3)C2=O)c(F)cc1Cl | inactive
14 | CCNc1nc(N)nc(Cl)n1 | inactive
15 | CCN(Cc1c(F)cccc1Cl)c1c([N+](=O)[O-])cc(C(F)(F)F)cc1[N+](=O)[O-] | inactive
16 | CCC(O)=C1C(=O)CC(C(=O)O)CC1=O (stereo not drawn) | inactive
17 | CCCN(CCC)c1c([N+](=O)[O-])cc(C(F)(F)F)c(N)c1[N+](=O)[O-] | inactive

Row | SMILES | outcome
18 | CCCN(CCC)C(=O)SCC | inactive
19 | COC(=O)c1ccc(I)cc1S(=O)(=O)NC(=O)Nc1nc(C)nc(OC)n1 | inactive
20 | COCCO | inactive
21 | CCC(C)OC(=O)N1CCCCC1CCO (stereo not drawn) | inactive
22 | COC(=O)c1ccccc1S(=O)(=O)NC(=O)Nc1nc(OC(F)F)cc(OC(F)F)n1 | inactive
23 | CCOC(=O)C(C)Oc1ccc(Oc2cnc3cc(Cl)ccc3n2)cc1 (stereo not drawn) | inactive
24 | CN(C)C(=O)Nc1ccc(Cl)c(Cl)c1 | inactive
25 | COc1c(Cl)ccc(Cl)c1C(=O)O | inactive
26 | CSC(=O)c1cccc2nnsc12 | inactive
27 | CCCCOC(=O)C(C)Oc1ccc(Oc2ccc(C(F)(F)F)cn2)cc1 (stereo not drawn) | inactive
28 | c1ccc(Nc2ccccc2)cc1 | inactive
29 | C=CCOC(Cn1ccnc1)c1ccc(Cl)cc1Cl (stereo not drawn) | inactive
30 | CC(C)(c1ccc(O)cc1)c1ccc(O)cc1 | inactive
31 | CCN(CC)C(=O)c1cccc(C)c1 | inactive
32 | CCOC(=O)C(C)Oc1ccc(Oc2nc3ccc(Cl)cc3o2)cc1 (stereo not drawn) | inactive
33 | c1ccc2[nH]c(-c3cscn3)nc2c1 | inactive
